# Assay results: PubChem BioAssay (NCATS)
# Values joined by “and” are separate entries in the source; they are usually repeats but may differ in a detail not shown here. Identical values can stand only once. Inconclusive results are not listed. Unmarked numbers belong to inactive results. Active and inactive are the calls of the source. Calls follow the shape of the dose curve; as a rule, active = well fitted inhibition curve with a large enough effect; inconclusive = small, poorly fitted or top-dose-only effect; inactive = flat fitted curve, though single readings scatter.
# Tests used:
# [1] = test system: CRL-7250; assay: Cytotoxic Profiling of Annotated Libraries Using Quantitative High-Throughput Screening (AID 1296008); details: Five cell lines viability, CellTiter-Glo ATP luminescence, 48-72 h; max response: stronger effect = lower value; also: potency is read from the fitted curve at half-maximal effect; as to max response: % is scaled to controls: 0 for no effect and ±100 for the full control effect
# Summary of the method: (§1)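 Cells exposed to compounds for 48 or 72 hr at 37 degrees Celsius. Viability read as ATP-coupled luminescence with CellTiter-Glo after 10 min at room temperature.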
# [2] = test system: HaCat; assay: as above; details: Five cell lines viability, CellTiter-Glo ATP luminescence, 48-72 h; max response: stronger effect = lower value
# Summary of the method: as §1
# [3] = test system: HACAT; assay: qHTS assay to identify novel small-molecules to repurpose for Merkel cell carcinoma treatment (AID 1296009); details: MCC and control cell lines, CellTiter-Glo viability, 72 h; at 44.8 µM (top of the series) unless noted
# Summary of the method: (§2)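 Cells were incubated with compound for 72 hr at 37 degree celsius before CellTiter-Glo addition. Luminescence was normalized with no-cell wells as full cytotoxicity and DMSO as baseline.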
# [4] = test system: HEK293; assay: Cytotoxic Profiling of Annotated Libraries Using Quantitative High-Throughput Screening (AID 1296008); details: Five cell lines viability, CellTiter-Glo ATP luminescence, 48-72 h; max response: stronger effect = lower value; also: potency is read from the fitted curve at half-maximal effect; as to max response: % is scaled to controls: 0 for no effect and ±100 for the full control effect
# Summary of the method: as §1
# [5] = test system: KB-3-1; assay: as above; details: Five cell lines viability, CellTiter-Glo ATP luminescence, 48-72 h; max response: stronger effect = lower value
# Summary of the method: as §1
# [6] = test system: NIH3T3; assay: as above; details: Five cell lines viability, CellTiter-Glo ATP luminescence, 48-72 h; max response: stronger effect = lower value
# Summary of the method: as §1
# [7] = test system: N140; assay: qHTS profiling for inhibitors of Plasmodium falciparum proliferation (AID 504749); also: potency is read from the fitted curve at half-maximal effect; details: P. falciparum in erythrocytes, SYBR Green DNA, 72 h; series mostly up to 28.7 µM
# Summary of the method: (§3)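 Readout was DNA-dye fluorescence from lysed cultures, ex 485/em 535 nm. Parasitized red cells had grown 72 h with compound; data scaled between 0.29 uM artemisinin and DMSO wells and corrected using vehicle-only plates.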
# [8] = test system: P93_24; assay: as above; details: P. falciparum in erythrocytes, SYBR Green DNA, 72 h; series mostly up to 28.7 µM
# Summary of the method: as §3
# [9] = test system: P94_40; assay: as above; details: P. falciparum in erythrocytes, SYBR Green DNA, 72 h; series mostly up to 28.7 µM
# Summary of the method: as §3
# [10] = test system: PAD; assay: as above; details: P. falciparum in erythrocytes, SYBR Green DNA, 72 h; series mostly up to 28.7 µM
# Summary of the method: as §3
# [11] = test system: PC15; assay: as above; details: P. falciparum in erythrocytes, SYBR Green DNA, 72 h; series mostly up to 28.7 µM
# Summary of the method: as §3
# [12] = test system: PC49; assay: as above; details: P. falciparum in erythrocytes, SYBR Green DNA, 72 h; series mostly up to 28.7 µM
# Summary of the method: as §3
# [13] = test system: SC27B; assay: as above; details: P. falciparum in erythrocytes, SYBR Green DNA, 72 h; series mostly up to 28.7 µM
# Summary of the method: as §3
# [14] = test system: TAB109; assay: as above; details: P. falciparum in erythrocytes, SYBR Green DNA, 72 h; series mostly up to 28.7 µM
# Summary of the method: as §3
# [15] = test system: TAB113; assay: as above; details: P. falciparum in erythrocytes, SYBR Green DNA, 72 h; series mostly up to 28.7 µM
# Summary of the method: as §3
# [16] = test system: TAB165; assay: as above; details: P. falciparum in erythrocytes, SYBR Green DNA, 72 h; series mostly up to 28.7 µM
# Summary of the method: as §3
# [17] = test system: W2; assay: as above; details: P. falciparum in erythrocytes, SYBR Green DNA, 72 h; series mostly up to 28.7 µM
# Summary of the method: as §3
# [18] = test system: HEK293T; assay: qHTS assay to identify novel small-molecules to repurpose for Merkel cell carcinoma treatment (AID 1296009); details: MCC and control cell lines, CellTiter-Glo viability, 72 h; at 44.8 µM (top of the series) unless noted
# Summary of the method: as §2
# Also: nearly all actives have a fitted effect of over 60% in size.
compound,measurement,setting,value
NCc1c[nH]c(=S)n1[C@H]1CCc2c(F)cc(F)cc2C1,Potency,[1],16.6 µM (active)
same,outcome,[2],inactive
same,outcome,[3],inactive
Cc1ccc2c(c1)C(=O)[C@]1(O)CCN(c3ccccc3)C1=N2,max response,[4],-19.6%
NS(=O)(=O)c1ccc(Nc2nc(OCC3CCCCC3)c3[nH]cnc3n2)cc1,Potency,[4],18.4 µM (active)
same,max response,[2],-17.9%
same,Potency,[5],14.8 µM (active)
NC1(C(=O)N[C@@H](CCO)c2ccc(Cl)cc2)CCN(c2ncnc3[nH]ccc23)CC1,Potency,[4],469 nM (active) and 517 nM (active)
same,max response,[2],-16.7%
same,max response,[5],-18% and -7.12%
same,max response,[6],-1.34%
same,outcome,[6],inactive
CC(C)C[C@@H](C(=O)N[C@H](C(=O)OC1CCCC1)c1ccccc1)[C@H](O)C(=O)NO,Potency,[4],18.7 µM (active)
CNc1nc(-c2ccc3c(N)n[nH]c3c2)cc(N2C[C@@H](C(=O)NC3CCCCC3)CC[C@@H]2C)n1,Potency,[4],7.43 µM (active)
same,max response,[2],-5.08%
NC(=O)c1nnn(Cc2cc(Cl)c(C(=O)c3ccc(Cl)cc3)c(Cl)c2)c1N,Potency,[4],20.9 µM (active)
same,max response,[2],-5.54%
same,max response,[5],-25.7%
COc1cc2nc(-c3cc(F)ccc3O)nc(N[C@@H]3CNC[C@@H]3C(C)(C)O)c2cc1OC,Potency,[4],14.8 µM (active)
same,Potency,[2],26.4 µM (active)
same,Potency,[5],16.6 µM (active)
Cc1c(-c2cccc3c(CCCOc4cccc5ccccc45)c(C(=O)O)n(Cc4cccnc4)c23)c(COc2ccc(N3CCN([S+](=O)([O-])N(C)C)CC3)cc2)nn1C,max response,[1],-2.89%
same,max response,[2],-5.9%
same,max response,[6],-4.88%
CCCC1OC2C[C@@H]3[C@H]4CCC5=CC(=O)C=C[C@]5(C)[C@H]4C(O)C[C@]3(C)[C@]2(C(=O)CO)O1 (stereo not given in full),max response,[1],-14.4%
same,max response,[5],-2.26%
same,max response,[6],-21.2%
C#CCN(C)CC1=Cc2ccccc2Oc2ccccc21,max response,[1],-16.4%
same,max response,[5],-4.88%
same,max response,[6],-28.1%
CCN(CCO)CCCOc1ccc2c(Nc3cc(CC(=O)Nc4cccc(F)c4)[nH]n3)ncnc2c1,max response,[1],-19.9%
same,max response,[5],-29.8%
same,max response,[6],-28.4%
COc1c(C)c2c(c(O)c1CC=C(C)CCC(=O)OCCN1CCOCC1)C(=O)OC2,Potency,[7],8.91 µM (active)
same,Potency,[8],7.08 µM (active)
same,Potency,[9],7.94 µM (active)
same,Potency,[10],11.2 µM (active)
same,outcome,[11],inactive
same,outcome,[12],inactive
same,Potency,[13],5.01 µM (active)
same,Potency,[14],7.08 µM (active)
same,Potency,[15],5.01 µM (active)
same,Potency,[16],5.01 µM (active)
same,Potency,[17],6.01 µM (active)
same,Potency,[1],3.32 µM (active)
same,max response,[2],-7.64%
same,Potency,[6],5.26 µM (active)
C[C@@H](O[C@H]1OCCN(Cc2n[nH]c(=O)[nH]2)[C@@H]1c1ccc(F)cc1)c1cc(C(F)(F)F)cc(C(F)(F)F)c1,Potency,[4],20.9 µM (active)
same,max response,[2],-38.5%
same,Potency,[5],26.4 µM (active)
same,max response,[6],-21.1%
CC(C)(O)CC(=O)NCCn1ccc2ncnc(Nc3ccc(Oc4cccc(C(F)(F)F)c4)c(Cl)c3)c21,Potency,[4],16.6 µM (active)
same,Potency,[2],372 nM (active) and 3.66 µM (active)
CC(C)N(CCCNC(=O)Nc1ccc(C(C)(C)C)cc1)C[C@H]1O[C@@H](n2cc(Br)c3c(N)ncnc32)[C@H](O)[C@H]1O,Potency,[4],18.7 µM (active)
same,max response,[2],-6.68%
same,Potency,[5],26.4 µM (active)
CC1=C[C@@H]2[C@@H]([C@@H](O)C[C@@]3(C)[C@H]2C[C@@H](C)[C@]3(O)C(=O)CO)[C@@]2(C)Cc3cnn(-c4ccccc4)c3C=C12,Potency,[4],10.3 µM (active)
same,Potency,[2],20.6 µM (active)
same,Potency,[6],14.6 µM (active)
C[C@@H]1CC=CC=CC=CC=C[C@@H](O[C@@H]2O[C@H](C)[C@@H](O)[C@H](N)[C@H]2O)C[C@@H]2O[C@](O)(C[C@@H](O)C[C@@H]3O[C@@H]3C=CC(=O)O1)C[C@H](O)[C@@H]2C(=O)O,max response,[1],-2.36%
same,max response,[2],-1.58%
same,max response,[6],4.91%
Cn1c(=O)c(Oc2ccc(F)cc2F)cc2cnc(NC3CCOCC3)nc21,max response,[1],-20.5%
same,max response,[5],-6.47%
same,max response,[6],-13.2%
OCCn1cc(-c2ccc3c(c2)CCC3=NO)c(-c2ccncc2)n1,max response,[4],2.25%
same,max response,[2],1.64%
same,max response,[5],-5.13%
same,max response,[6],-8.29%
CN1N=C(N)c2cn([C@@H]3O[C@H](COP(=O)(O)O)[C@@H](O)[C@@H]3O)c3ncnc1c23,Potency,[1],1.32 µM (active)
same,Potency,[5],3.72 µM (active)
same,Potency,[6],0.418 µM (active)
Oc1cc(O)cc(C=Cc2ccc(O)c(O)c2)c1,outcome,[4],inactive
same,max response,[2],-2.98%
same,max response,[5],-8.49%
same,max response,[6],3.17%
same,outcome,[18],inactive
c1ccc(-c2oc3ncnc(NC[C@@H]4CCCO4)c3c2-c2ccccc2)cc1,max response,[1],-6.45%
same,max response,[2],-3.81%
same,Potency,[6],14.6 µM (active)
Cc1cccc(-c2[nH]c(C(C)(C)C)nc2-c2ccc3c(c2)OCO3)n1,Potency,[4],4.18 µM (active)
same,max response,[2],-21.5%
same,Potency,[6],7.43 µM (active)
CCNC(=O)c1noc(-c2cc(C(C)C)c(O)cc2O)c1-c1ccc(CN2CCOCC2)cc1,Potency,[1],0.0833 µM (active)
same,Potency,[2],469 nM (active) and 41.1 nM (active)
same,Potency,[6],264 nM (active) and 51.7 nM (active)
CN(C)N=Nc1nc[nH]c1C(N)=O,Potency,[4],3.72 µM (active)
same,Potency,[2],18.7 µM (active)
same,Potency,[5],4.69 µM (active)
same,max response,[6],-2.97%
CCC(=C(CC)c1ccc(O)cc1)c1ccc(O)cc1,max response,[1],2.3%
same,outcome,[2],inactive
same,max response,[6],-12.1%
same,outcome,[3],inactive
Cc1ccc(NC(=O)Nc2cc(C(F)(F)F)ccc2F)cc1Nc1ccc2c(c1)NC(=O)C2=Cc1ccc[nH]1,Potency,[4],11.8 µM (active)
same,Potency,[5],9.35 µM (active)
same,Potency,[6],16.6 µM (active)
CN[C@@H]1CN(c2ccc3c(=O)c(C(=O)O)cn(-c4nccs4)c3n2)C[C@@H]1OC,Potency,[4],1.29 µM (active)
same,Potency,[2],6.45 µM (active)
same,Potency,[6],0.512 µM (active)
